Source: PubChem BioAssay
CRE-bla Fsk = modulators of forskolin-stimulated CRE signaling in CHO cells. actives 2.5% (n = 71,000). CHO CRE-bla reporter (cAMP response element driving beta-lactamase), forskolin EC10, beta-lactamase ratio. Potency, µM (top dose mostly 38.2 µM), actives largely listed as activators; active means well fitted activation curve with a large enough effect in the signal ratio, with a control signal flat, not every such curve was filed as active; inconclusive means small, poorly fitted or top-dose-only effect, or effect the other way, or a change in a side signal; the % refers to the signal ratio
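CHO CRE-bla cells, overnight plating in Opti-MEM with 0.5% dialyzed FBS; cpd titration + EC10 NKH 477, 3 h 37 °C; CCF4 2 h RT; ex 405/em 460 vs 530 ratio → %Activity, AC50.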
15-hLO-2 inh = blocks human 15-lipoxygenase 2 activity; purified 15hLO-2, xylenol orange hydroperoxide absorbance; actives 0.56% (n = 110,000); O15296; Potency, µM (top dose mostly 57.1 µM), most hits filed as inhibitors; further: nearly all actives have a fitted effect of over 60% in size
Target sequence (O15296 whole entry, looked up): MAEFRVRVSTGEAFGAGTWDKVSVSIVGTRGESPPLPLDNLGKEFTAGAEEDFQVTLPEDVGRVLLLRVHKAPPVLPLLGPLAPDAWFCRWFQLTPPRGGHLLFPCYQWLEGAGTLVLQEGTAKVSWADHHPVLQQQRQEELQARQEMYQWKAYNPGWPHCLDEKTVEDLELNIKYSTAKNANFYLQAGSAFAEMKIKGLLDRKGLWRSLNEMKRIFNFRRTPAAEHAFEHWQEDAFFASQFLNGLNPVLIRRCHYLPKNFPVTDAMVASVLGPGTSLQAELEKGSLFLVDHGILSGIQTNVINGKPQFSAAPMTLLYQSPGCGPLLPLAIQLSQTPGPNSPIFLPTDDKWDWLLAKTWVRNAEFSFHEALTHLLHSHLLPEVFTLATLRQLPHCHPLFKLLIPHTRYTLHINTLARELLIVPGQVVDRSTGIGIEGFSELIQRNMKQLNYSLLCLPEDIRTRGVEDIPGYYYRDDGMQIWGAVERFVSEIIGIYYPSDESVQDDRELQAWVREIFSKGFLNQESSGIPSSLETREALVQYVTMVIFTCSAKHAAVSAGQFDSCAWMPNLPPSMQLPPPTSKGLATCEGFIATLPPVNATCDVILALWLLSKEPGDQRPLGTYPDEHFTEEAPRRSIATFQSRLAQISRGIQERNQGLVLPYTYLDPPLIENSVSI
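Screening format was qHTS against 50 nM purified 15hLO-2 in Hepes pH 7.5 with detergent. Activity follows hydroperoxide formation from 45 uM arachidonic acid, measured as 573:405 nm absorbance ratio of the ferric-xylenol orange complex.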
ALOX15 inhib = inhibitors of human 15-lipoxygenase (ALOX15) | P16050 | purified 15hLO-1, xylenol orange hydroperoxide absorbance | Potency, µM (top dose mostly 57.1 µM), most hits filed as inhibitors | actives 1.4% (n = 74,000); further: nearly all actives have a fitted effect of over 55% in size
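Purified human 15hLO-1 (40 nM) in 25 mM Hepes pH 7.5, 0.01% Triton X-100, preincubated 15 min RT with compound, then 50 uM arachidonic acid for 6 min. Hydroperoxide read by ferrous/xylenol orange, 30 min; 573/405 nm absorbance ratio gave progress.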
ERK AVP block = vasopressin-driven ERK pathway inhibition; HEK293-V1b, vasopressin-stimulated pERK AlphaScreen; Potency, µM (titrated, usually from 57.5 µM), hits mostly inhibitors; actives 0.99% (n = 72,000); AID 995; further: nearly all actives have a fitted effect of over 55% in size
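qHTS, compounds titrated on V1b-expressing HEK293 cells. Preincubation 30 min at 37C, vasopressin 25 nM for 5 min, lysis 10 min, bead incubation 5 hr at room temperature.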
Of the large screens only hits and unclear results are named; the others gave an inactive call. An excerpt weighted towards active compounds, which were near 3.2% of everything screened. Unless noted, the call rests on the fitted dose curve; in most records, active means well fitted inhibition curve with a large enough effect; inconclusive means small, poorly fitted or top-dose-only effect; inactive means no such curve, though single readings can be large or run the other way.

COc1ccccc1-c1nnc2sc(-c3ccc(N(C)C)cc3)nn12	CRE-bla Fsk 0.4µM (no result: 15-hLO-2 inh)
N#CC(C#N)=C(N)/C(C#N)=C/c1ccc(O)cc1	ERK AVP block 13µM
COc1ccccc1NC(=S)NC(=O)CCCOc1ccc(Cl)cc1Cl	15-hLO-2 inh 20µM (no result: CRE-bla Fsk, ALOX15 inhib, ERK AVP block)
S=C(c1ccc(-c2cccc(Cl)c2)o1)N1CCOCC1	ALOX15 inhib inconclusive, ERK AVP block inconclusive
c1ccc2c(c1)oc1c(Nc3ccc(CN4CCOCC4)cc3)ncnc12	CRE-bla Fsk inconclusive, ERK AVP block 20µM
C[C@@H]1Oc2ccc(C(=O)C[C@@H](C(=O)O)c3ccc4c(c3)OCO4)cc2O1	none
Cc1ccc2nc(NC(=O)CN(C)S(=O)(=O)c3ccc(Br)s3)sc2c1	ALOX15 inhib inconclusive, ERK AVP block 4µM
Cc1cccc2cc(CN(CC3CCCO3)S(=O)(=O)c3ccccc3)c3nnnn3c12 (configuration not stated)	none
CN(C)S(=O)(=O)N1CCN(CC(O)COc2ccc(C(=O)c3ccccc3)cc2)CC1 (configuration not stated)	ERK AVP block 32µM
CCOC(=O)c1c(NC(=O)COC)sc(C(C)=O)c1C	CRE-bla Fsk 13µM
c1ccc(-c2csc3ncn4cnnc4c23)cc1	CRE-bla Fsk inconclusive, 15-hLO-2 inh inconclusive, ERK AVP block 6.3µM
CCn1c(N2CCN(CC(=O)c3c(C)n(C)c4ccccc34)CC2)nc2c1c(=O)[nH]c(=O)n2C	CRE-bla Fsk 10µM
CCCCNC(=O)n1c(SC)nc2ccccc21	none (no result: CRE-bla Fsk, ALOX15 inhib, ERK AVP block)
COc1ccc(-c2nnc3sc(C(C)N4C(=O)c5ccccc5C4=O)nn23)cc1 (configuration not stated)	CRE-bla Fsk 10µM (no result: 15-hLO-2 inh)
O=C(Nc1ccccc1)N1CC2(CCN(C(=O)c3ccncc3)CC2)C1	none
COc1ccc(CC(=O)Nc2c3c(nn2-c2cccc(C)c2C)CS(=O)(=O)C3)cc1	none
c1ccc(CO[C@H]2NCCN2Cc2ccccc2)cc1	none
COCC(=O)O[C@]1(CCN(C)CCCc2nc3ccccc3[nH]2)CCc2cc(F)ccc2[C@@H]1C(C)C	ALOX15 inhib inconclusive, ERK AVP block 20µM
COc1ccc(CN(Cc2cc3cc4c(cc3[nH]c2=O)OCO4)C(=O)NC2CCCCC2)cc1	CRE-bla Fsk 10µM, ALOX15 inhib 16µM, ERK AVP block inconclusive
COc1cc(C(=O)Nc2nnc(-c3sccc3C)s2)cc(OC)c1OC	CRE-bla Fsk inconclusive, ALOX15 inhib 20µM
COc1ccccc1-c1nnc(Nc2nc3c(OC)cccc3s2)o1	CRE-bla Fsk inconclusive (no result: 15-hLO-2 inh)
Cc1ccc(CNC(=O)[C@H](C)[C@@H]2C[C@@]2(C)[C@@H](NC(=O)OCc2ccccc2)c2ccccc2)c(F)c1F	none (no result: ALOX15 inhib)
CC(=O)OC1CC[C@@]2(C)C(CC[C@@]3(C)C2CC=C2C4CC(C)(C)CC[C@]4(C)CC[C@@]23C)C1(C)C (some centres not stated)	none (no result: CRE-bla Fsk)
c1ccc2c(CSc3nnc(-c4ccncc4)o3)cccc2c1	none (no result: CRE-bla Fsk, ALOX15 inhib, ERK AVP block)
COc1ccc2[nH]c3nc(SC(C)C)nnc3c2c1	CRE-bla Fsk inconclusive
Cc1cc(N2CCOCC2)nc(SCC(=O)c2ccccc2)n1	CRE-bla Fsk inconclusive
COc1ccccc1C(=O)Nc1c2c(nn1-c1cccc(C)c1C)CS(=O)(=O)C2	CRE-bla Fsk 1.6µM
COC(=O)C1=CN(C(C)C)C=C(C(=O)OC)C1c1cccc(OC)c1	CRE-bla Fsk 13µM
COCCn1c(=O)c(-c2ccc(F)c(F)c2)nc2cncnc21	CRE-bla Fsk 16µM
COc1ccc(CCn2c(=N)c(C(=O)N3CCN(C)CC3)cc3c(=O)n4ccccc4nc32)cc1	CRE-bla Fsk 13µM, ERK AVP block inconclusive
COc1cc2cc(C(c3nnnn3C3CCCC3)N(C)C3CCCCC3)c(=O)[nH]c2cc1OC (configuration not stated)	CRE-bla Fsk 13µM (no result: 15-hLO-2 inh)
CC(=O)N1CCN(c2ccc(Nc3ncnc4c3oc3ccccc34)cc2)CC1	ERK AVP block 20µM
CCCCCCC#Cc1cc(OC)c(OC)cc1C(N1CC(C)c2ccccc21)N1CC(C)c2ccccc21 (configuration not stated)	ALOX15 inhib inconclusive (no result: CRE-bla Fsk, 15-hLO-2 inh)
COc1ccc2[nH]c(=O)c(C(c3nnnn3C3CCCCC3)N3CCN(C)CC3)cc2c1 (configuration not stated)	ALOX15 inhib inconclusive
COc1ccc2[nH]c(=O)c(CN(Cc3nnnn3Cc3ccc(F)cc3)CC3CCCO3)cc2c1 (configuration not stated)	ALOX15 inhib 25µM
CCOC(=O)Cc1csc(SCn2nnc3ccccc3c2=O)n1	CRE-bla Fsk inconclusive
Cn1c(=O)c2c(SCC(=O)c3ccccc3)nc(C3CC3)nc2n(C)c1=O	CRE-bla Fsk inconclusive (no result: ERK AVP block)
Nc1ncn([C@H]2O[C@@H](CO)[C@@H](O)[C@@H]2O)c(=O)n1	none
CCCCCCCC/C=C\CCCCCCCC(=O)O	none
CCNC(=O)c1cc2c(=O)n3cccc(C)c3nc2n(CCc2ccccc2)c1=N	none (no result: CRE-bla Fsk, ALOX15 inhib, ERK AVP block)
Cc1ccccc1C(=O)NC(=S)Nc1sc2c(c1C#N)CCC(C)C2 (configuration not stated)	15-hLO-2 inh 25µM (no result: CRE-bla Fsk, ALOX15 inhib, ERK AVP block)
COc1cccc2oc(-c3ccccc3)cc(=O)c12	none (no result: CRE-bla Fsk)
COc1ccccc1C(=O)NCc1ccncc1	none
COc1ccc(CCNC(=S)NC(=O)c2ccccc2)cc1OC	15-hLO-2 inh 13µM (no result: CRE-bla Fsk, ALOX15 inhib, ERK AVP block)
CCOC(=O)CSc1cc(=O)n(C)c2cc(Cl)ccc12	ALOX15 inhib 13µM
CCc1nc(N2CCN(C(=O)c3ccco3)CC2)c2oc3ccccc3c2n1	CRE-bla Fsk 3.2µM, ALOX15 inhib inconclusive, ERK AVP block inconclusive
COc1ccc(-c2nnc3sc(CN4C(=O)c5ccccc5C4=O)nn23)cc1	CRE-bla Fsk inconclusive
COc1ccc(-c2cc(-c3ccc(OC)cc3)[nH]n2)cc1	CRE-bla Fsk inconclusive, ERK AVP block 3.2µM
Cn1cccc1C(=O)N1CCC2(CCCN(C(=O)Nc3cccc(C#N)c3)C2)CC1	none
C=CCn1c2ccccc2c2nnc(SCN3C(=O)c4ccccc4C3=O)nc21	CRE-bla Fsk inconclusive
Cc1ccccc1-n1nc2c(c1NC(=O)c1cc3ccccc3oc1=O)CS(=O)(=O)C2	CRE-bla Fsk 1.6µM
CNC(=O)c1cc2c(=O)n3cccc(C)c3nc2n(C(C)C)c1=N	CRE-bla Fsk 10µM
Clc1ccc(OCc2nnc(SCc3nc4ccccc4[nH]3)n2Cc2ccco2)cc1	ERK AVP block 20µM
COc1ccccc1OCCSc1nc2ccccc2c(=O)[nH]1	CRE-bla Fsk 10µM
COc1ccccc1CN1CCCC2(CCN(S(C)(=O)=O)CC2)C1	none
Cc1nc2cncnc2n(-c2ccccc2)c1=O	none
Cc1ccc2cc(C#N)c(NCCNC(=O)C3CC3)nc2c1C	CRE-bla Fsk inconclusive, ERK AVP block 25µM
Cc1noc(C)c1CSc1nc2sc(C)c(C)c2c(=O)n1C1CCCC1	CRE-bla Fsk 2µM
Cc1nc2nc(COc3ccccc3)nn2c(C)c1Cl	CRE-bla Fsk inconclusive
CCOc1ccccc1C1C(C#N)=C(N)SC(N)=C1C#N	CRE-bla Fsk inconclusive, ALOX15 inhib inconclusive
CO/N=C(\C(=O)N[C@@H]1C(=O)N2C(C(=O)O)=C(CSc3nc(=O)c(O)nn3C)CS[C@@H]12)c1csc(N)n1	none
COc1ccc(C(c2nnnn2C2CCCC2)N2CCC(C)CC2)cc1 (configuration not stated)	none
